Autophagy HCS = autophagy modulation, high-content screen; MEF GFP-LC3 puncta imaging; test concentration mostly 10 µM; calls only at 10 µM (by protocol); 0.98% of 190,000 active; AID 463193;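 active = percentage of spot-positive cells more than 3 SD above its plate mean, without a fluorescence outlier flag or 80% toxicity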;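 note: spot-positive cell cutoff set from DMSO-treated cells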
Lmaj promast = Leishmania major promastigote growth inhibition; inhibition, % at 10 µM; AID 1063; 9% of 200,000 active; Leishmania major promastigotes, resazurin fluorescence viability; in the data active = inhibition above about 50%;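 note: promastigotes grown with compound for 44 hours at 28 °C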
WT yeast gro inh = growth inhibition of WT yeast, mitochondrial fusion screen; mitochondrial fusion phenotypic screen, WT strain; inhibition, % at 10 µM; 2.1% of 190,000 active; AID 1362; in the data active = inhibition above about 58%; tested in S. cerevisiae
Insulin prom up = MIN6 insulin promoter up-regulation; MIN6 insulin promoter-GFP reporter, high-content imaging; stronger effect = higher value; z-score at 5 µM; 0.3% of 190,000 active;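 active = z-score above 3 at 5 µM with at least 500 cells counted in the well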
INS promoter inh = TRM-6 insulin promoter activity inhibition; TRM-6 cells (human fetal islet line), insulin promoter-eGFP reporter, imaging; reporter expression induced with tamoxifen; inhibition, % at 2 µM; 0.9% of 130,000 active; AID 1273;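 active = inhibition above the mean plus 3 SD, with well images judged a real hit on visual review, cut at about 60% in these data, passing the limit was not always enough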
* hit, by the source's call; i = inactive; u = inconclusive; x = no result shown; + = active, no number. Compounds with a hit are over-represented: about 11% of the library has one in this group of screens.

SMILES	Autophagy HCS	Lmaj promast	WT yeast gro inh	Insulin prom up	INS promoter inh
FC(F)(F)c1cccc(-n2nnnc2C2(N3CCOCC3)CCCCC2)c1	i	83.7*	-4.1	0.64	x
CCOC(=O)C(O)(c1ccc(NC(=S)NC(=O)c2ccc(Cl)cc2Cl)cc1)C(F)(F)F (stereo not given)	i	66.9*	32.9	-0.1	2.9
CCCCn1c(O)c(C(CC)=NCc2cc(OC)cc(OC)c2)c(=O)[nH]c1=O	i	99.6*	14.6	-0.12	64.7
O=c1c2ccccc2nc(-c2cccs2)n1-c1ccccc1	i	0.7	-4.6	x	17.9
O=c1c2ccccc2nc(Cc2cccc([N+](=O)[O-])c2)n1-c1ccc(O)cc1	x	x	x	-0.05	x
Nc1c(C(=O)OC2CCCCC2)c2nc3ccccc3nc2n1CC1CCCO1 (stereo not given)	i	81.0*	20.5	-1.79	-3.2
O=C(c1ccc(Cl)cc1)C1CCCN(C2CCSCC2)C1 (stereo not given)	i	91.2*	-5.9	x	x
Cc1cccc(CN2CCCC(C(=O)c3cccc(OC(C)C)c3)C2)n1 (stereo not given)	i	59.8*	15.5	0.04	-21.7
O=C1NC(=O)N(CCC2=CCCCC2)C(=O)/C1=C\c1cccs1	i	55.0*	-16.5	0.61	26.9
O=C(c1cc(F)ccc1F)C1CCCN(Cc2cccc(Cl)c2)C1 (stereo not given)	i	29.7	9.2	-0.79	x
CCn1cc(CN2CCCC(C(=O)c3cccc(OC)c3)C2)c(C)n1 (stereo not given)	i	78.2*	-4.2	x	-52.2
COc1cc(C=C2C(=O)NC(=O)NC2=O)ccc1OCc1ccc([N+](=O)[O-])cc1	i	2.6	7.8	0.27	x
CCCNC(=O)c1c(N)n(CC2CCCO2)c2nc3ccccc3nc12 (stereo not given)	i	30.2	9.7	-1.06	x
CC(C)CCOC(=O)c1c(N)n(CC2CCCO2)c2nc3ccccc3nc12 (stereo not given)	i	99.7*	4.4	-0.32	6.9
Fc1ccc(Cn2nnnc2C(c2ccc(Cl)cc2)N2CC=C(c3ccc(F)cc3)CC2)cc1 (stereo not given)	i	98.7*	28.5	-0.08	-10.8
Cn1c(O)c(/C=C2\N=c3ccccc3=C2CCNC(=S)NC2CC2)c(=O)n(C)c1=O	x	x	x	1.3	x
COc1cccc(C(=O)C2CCCN(Cc3ccc4nsnc4c3)C2)c1 (stereo not given)	i	87.4*	17.7	1.03	x
O=[N+]([O-])c1ccc(N2CCNCC2)cc1N1CCCCCC1	i	99.2*	-1.6	-0.58	x
CC(=O)OC(C)(C)/C=C/C(=O)[C@](C)(O)[C@H]1[C@H](O)C[C@@]2(C)[C@@H]3CC=C4[C@H](C[C@H](O)C(=O)C4(C)C)[C@]3(C)C(=O)C[C@]12C	u	52.1*	5.3	-4.32	-400.0
O=C(c1ccc(C(F)(F)F)cc1)C1CCCN(Cc2ccc(CO)o2)C1 (stereo not given)	i	87.9*	2.5	1.21	x
Cc1nc2cc(C(F)(F)F)ccc2n1C1CCN(Cc2nnnn2CCc2ccccc2)CC1	i	98.3*	7.3	u	-412.5
Cc1nn(Cc2ccccc2)c(C)c1C(=O)NCc1ccccc1	i	-2.1	-17.3	-0.67	25.0
O=C(/C=C/c1ccccc1)c1c(O)n(CCc2ccccc2)c(=O)[nH]c1=O	i	59.7*	-6.2	-0.35	x
COc1ccc(CC(=O)N2CCN(C)CC2)cc1	i	-1.6	-7.0	3.53*	-5.9
CCOC(=O)Cn1cc([N+](=O)[O-])nc1[N+](=O)[O-]	i	99.1*	-4.4	-0.59	x
SMILES	Autophagy HCS	Lmaj promast	WT yeast gro inh	Insulin prom up	INS promoter inh
COc1cc(/C=C/C(=O)c2c(O)n(CCc3ccccc3)c(=O)[nH]c2=O)ccc1O	i	88.9*	6.2	-0.17	51.6
Cc1ncc(CN2CCCC(C(=O)c3cccc(Cl)c3)C2)s1 (stereo not given)	i	85.0*	0.2	-0.39	-162.5
CSc1nnc(C2CCNCC2)n1C	i	1.9	64.9*	0.03	7.1
CN(Cc1c[nH]c2ccccc12)C1CCCCC1	i	70.3*	0.0	-1.71	-55.6
O=c1[nH]c(=O)n(CCc2ccccc2)c(O)c1C=NCCN1CCNCC1	i	0.7	-28.0	0.28	39.1
Cc1cccc(OCC(=O)N2CCN(Cc3ccc([N+](=O)[O-])cc3)CC2)c1	i	57.7*	-9.4	-0.57	31.2
COc1ccc(C2SCC(=O)Nc3c2c(C)nn3-c2ccccc2)cc1 (stereo not given)	i	99.8*	9.5	x	-48.3
Cn1cc(C(=O)NCc2ccccc2)c2ccccc21	i	1.4	-27.4	0.09	x
CCOC(=O)c1nsnc1NCCCl	i	-8.9	-5.1	-0.26	x
COc1ccccc1OCC(=O)N1CCN(Cc2ccc3c(c2)OCO3)CC1	i	10.7	-11.6	-0.61	46.7
C/C1=C\[C@@H](C)C/C=C/[C@H]2[C@@H]3O[C@]3(C)[C@@H](C)[C@H]3[C@H](Cc4c[nH]c5ccccc45)NC(=O)[C@]32C(=O)/C=C/C(=O)[C@@H]1O	i	-2.2	71.3*	1.61	x
O=C1NC(=O)C2(C(=O)N1)C(c1ccc(F)cc1)NC(=S)NC2c1ccc(F)cc1 (stereo not given)	i	-7.7	15.5	-1	8.6
CCCC[N+]12CCC(CC1)C(=C(c1ccccc1)c1ccccc1)C2	i	1.3	1.6	-0.61	x
O=C1/C(=C/c2ccc3c(c2)OCO3)N2CCC1CC2	i	-1.8	0.2	0	x
O=C(COc1ccc(Cl)cc1)NC1CN2CCC1CC2 (stereo not given)	i	99.2*	-2.3	-0.29	18.2
COC(=O)c1c(C)[nH]c(C(=O)C(Cc2ccccc2)N(C)C)c1C (stereo not given)	i	99.8*	2.9	-0.35	0.0
C(#CCN1CCOCC1)COC/C=C/c1ccccc1	i	0.8	6.1	0.58	18.4
COc1ccc(CCNCc2ccc(SC)cc2)cc1	i	62.7*	-8.7	x	-9.1
COc1cccc(C(=O)C2CCCN(Cc3cnn(C(C)C)c3)C2)c1 (stereo not given)	i	71.0*	3.5	1.55	x
CN(C)C=C1C(=O)N(C2CCCCC2)C(=O)N(C2CCCCC2)C1=O	i	-7.2	-8.4	0.38	x
Cc1nc2cc(F)ccc2n1C1CCN(Cc2nnnn2CCc2ccccc2)CC1	i	31.7	20.4	0.24	25.0
CC(=O)OC1N=C(c2ccccc2)c2cc(Br)ccc2N(C)C1=O (stereo not given)	i	-4.1	9.2	1.45	13.3
CC12CCCCC1=[N+]([O-])CN2O (stereo not given)	i	-2.4	24.9	0.3	-16.7
COC(=O)Nc1ccc(N=C(N)N[N+](=O)[O-])cc1	i	-5.3	-23.1	-0.19	-14.3
O=C1CC(C(=O)N2CCC3(CC2)OCCO3)CN1CCc1ccccc1 (stereo not given)	i	-10.8	10.5	0.09	80.0*
CCC(C)C1N=C(c2ccccc2)c2cc(Cl)ccc2N(CC(=O)NCc2ccco2)C1=O (stereo not given)	i	4.3	11.2	-0.63	x
O=c1[nH]c(=S)n(Cc2ccc(F)cc2)c(O)c1/C=N/N1CCCCC1	i	0.0	11.5	x	x
CCC(=NCC1CCCO1)c1c(O)n(-c2ccc(OC)cc2)c(=O)[nH]c1=O (stereo not given)	x	x	x	-0.91	x
COc1ccc(C(=O)C2CCCN(C3CSCCSC3)C2)cc1OC (stereo not given)	i	18.3	-0.3	0.29	x
Cc1ccnc(-n2c(C)cc(C=C3C(=O)N(C)C(=S)N(C)C3=O)c2C)c1	i	51.0*	-2.8	0	x
